Assay outcomes: PubChem, National Center for Advancing Translational Sciences (NCATS)
Most compounds without a hit are left out; they make up all but 3% or so of the library.
KAT2A inh = blocks human GCN5L2 histone acetyltransferase. GCN5L2 HAT assay, ThioGlo1 CoA-SH fluorescence. Potency, µM (series often up to 58.9 µM), inactives show at the highest dose activity change, negative = inhibition, actives largely listed as inhibitors. 390,000 compounds, 0.21% hits. Q92830; further: on the % scale 0 is the no-effect control and ±100 the full control effect
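Free CoA generated was detected with ThioGlo1 (50uM) fluorescence at Ex340nm/Em540nm, read immediately and after 20 min at room temperature. Enzyme, 20 nM in HEPES pH 7.5 buffer, saw compounds 15 min before adding 75uM H3(1-25) peptide and 70uM acetyl-CoA.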
VDR inh = inhibitors of human vitamin D receptor; Potency, µM, for inactives: max response, negative = inhibition, hits mostly inhibitors; VDR-SRC2-3 peptide fluorescence polarization, 2 h; 400,000 compounds, 0.93% hits; AID 504847; further: on the % scale 0 is the no-effect control and ±100 the full control effect
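Reagent solutions, kept cold and dark, are dispensed first; compounds are then pinned in at 23 nl, plates briefly spun, and incubated 2 h at ambient temperature. Inhibition of VDR–SRC2-3 peptide binding is read by fluorescence polarization.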
USP1-UAF1 inh = blocks the human USP1/UAF1 deubiquitinase complex; O94782; recombinant USP1/UAF1, Ub-Rhodamine cleavage fluorescence; Potency, µM (doses to about 57.1 µM), for the others: top-dose activity change, negative = inhibition, hits mostly inhibitors; 390,000 compounds, 0.23% hits; AID 743255; further: on the % scale 0 is the no-effect control and ±100 the full control effect; nearly all actives have a fitted effect of over 60% in size
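1 nM enzyme complex + cpd, 15 min RT; start with Ub-Rho 150nM final; kinetic fluorescence ex 480/em 540, 6 reads q60 s. Buffer 50mM HEPES pH 7.8, 0.5mM EDTA, 0.1 mg/ml BSA, 1mM TCEP, 0.01% Tween-20.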
PTAP TSG101 blk = blocks PTAP/TSG101 interaction to inhibit HIV-1 budding; Q99816; Fluorescence polarization, FITC-PTAP peptide / Tsg101 binding; Potency, µM (top dose mostly 115 µM), without a hit: at the highest dose activity change, negative = inhibition, most hits filed as inhibitors; 340,000 tested, under 10 active; active means well fitted inhibition curve with a large enough effect in the main read-out, with a control signal flat, not every such curve was filed as active; inconclusive means small, poorly fitted or top-dose-only effect, or effect the other way, or a change in a side signal; inactive means no such curve, though single readings can be large or run the other way; further: % of control where 0% means no effect
Target sequence (Q99816 whole entry, looked up): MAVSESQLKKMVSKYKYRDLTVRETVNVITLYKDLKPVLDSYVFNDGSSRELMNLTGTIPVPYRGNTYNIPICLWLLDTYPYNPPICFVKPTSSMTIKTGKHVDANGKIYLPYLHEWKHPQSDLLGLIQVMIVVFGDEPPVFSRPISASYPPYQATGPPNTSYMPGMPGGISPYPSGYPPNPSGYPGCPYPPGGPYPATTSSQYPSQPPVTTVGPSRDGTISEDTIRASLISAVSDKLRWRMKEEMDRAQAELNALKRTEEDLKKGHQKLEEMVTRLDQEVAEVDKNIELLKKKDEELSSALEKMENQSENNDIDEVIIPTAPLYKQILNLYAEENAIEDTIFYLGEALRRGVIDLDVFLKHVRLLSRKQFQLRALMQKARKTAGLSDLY
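Fluorescence polarization binding of Tsg101 binding domain (10 uM final) to FITC-labeled PTAP peptide (50 nM final) in HEPES pH 7.5 buffer with NaCl, Tween 20, EDTA, TCEP. Compounds added before peptide; binding 20 min at RT.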
PLK1 PBD block = blocks phosphopeptide binding to human PLK1 polo-box domain; P53350; Plk1 PBD binding of FITC phosphopeptide, fluorescence polarization; Potency, µM, for inactives: max response, negative = inhibition, actives largely listed as inhibitors; 360,000 compounds, 2.8% hits; AID 720504; further: series mostly up to about 57 µM; on the % scale 0 is the no-effect control and ±100 the full control effect; nearly all actives have a fitted effect of over 65% in size
* marks the source's active call; other numbers are inactive results; u = inconclusive; x = no result shown. Unless noted, the call rests on the fitted dose curve; in most records, active means well fitted curve in the direction sought with a large enough effect; inconclusive means small, poorly fitted or top-dose-only effect, or another doubt; inactive means no such curve, though single readings can be large; an effect the other way counts as inactive or inconclusive. Potency means the concentration at half of the fitted maximal effect.

SMILES	KAT2A inh	VDR inh	USP1-UAF1 inh	PTAP TSG101 blk	PLK1 PBD block
O=[N+]([O-])c1ccccc1NC(=S)N/N=C/c1ccc(O)c(O)c1	-5%	u	-23%	-3%	12µM*
O=C(O)c1ccc(N/N=C/c2ccc(-c3cccc(Cl)c3)o2)cc1	-16%	-5%	-22%	-3%	u
CCOc1cc(/C=C/c2ccc3cccc([N+](=O)[O-])c3n2)ccc1OCC(=O)N(C)C	-6%	-1%	-23%	-5%	-7%
O=Cc1c(OCc2ccccc2)ccc2ccccc12	-5%	u	-13%	-1%	17µM*
COc1ccc(C)cc1-n1nnnc1SCC(=O)c1ccc2c(c1)OCCO2	-7%	9%	-11%	2%	-5%
COc1ccc(-c2cc(C)no2)cc1S(=O)(=O)N1CCCN(Cc2ccccc2Cl)C1	-9%	3%	-17%	-2%	-3%
CC(C)CCNC(=O)c1cnc2sc(N3CCCCCC3)nn2c1=O	-5%	10%	-28%	x	x
CCOC(=O)c1ccc(NC(=O)c2c(NC(=O)CCC(=O)O)sc3c2CCCCC3)cc1	-2%	u	u	-2%	27µM*
CCc1ccc(CNC(=O)Cn2nc(-c3ccc(Cl)cc3)ccc2=O)cc1	7%	u	-13%	x	x
CCOC(=O)c1c(NC(=O)CN(C)C)sc(C(=O)N(CC)CC)c1C	-13%	12%	-17%	-5%	-4%
CCOc1ccc(/C=C/C(=O)c2cccs2)cc1	-24%	22µM*	x	x	x
CCOc1ccc(S(=O)(=O)N(C)C2CCCCC2)cc1	-1%	2%	-15%	-1%	3%
Cc1nn2c(=O)cc(COC(=O)COc3ccc(F)cc3)nc2s1	-1%	6%	-16%	x	x
COc1ccc(OC)c(NC(=O)Cn2cnc3ccc(S(=O)(=O)N4CCC(C)CC4)cc3c2=O)c1	0%	21%	-10%	x	x
O=C(CCc1nnc2ccc(N3CCC4(CC3)OCCO4)nn12)Nc1ccc(F)cc1	-2%	u	-4%	0%	13µM*
Cc1c(Cl)cccc1NC(=O)CCNC(=O)N1CC(=O)Nc2ccccc21	-1%	-25%	-20%	-3%	27µM*
COc1cccc(/C=C/C(=O)OCC(=O)NCCC2=CCCCC2)c1	-12%	u	-2%	-3%	8.4µM*
COc1ccccc1NC(=O)CSC1=Nc2ccccc2N=C(c2ccc(F)cc2)C1	-5%	-7%	u	x	x
Cn1cc(S(=O)(=O)c2cccc(Cl)c2)c(=O)c2cc(F)c(N3CCN(c4ccc(F)cc4)CC3)cc21	-5%	3%	-18%	x	x
O=C1N(c2ccc(Cl)cc2)C(c2ccccc2)N2CCCN12 (stereo unspecified)	2%	u	-17%	0%	19µM*
Cn1c(SCCc2ccc([N+](=O)[O-])cc2)nccc1=O	x	-3%	-5%	3%	4%
CCN(CC)CCCN1C(=O)C(O)=C(C(=O)c2cc3ccccc3o2)C1c1ccccn1 (stereo unspecified)	-3%	-10%	-20%	-4%	27µM*
O=C1C=C(Nc2ccccc2C(=O)O)c2ccccc2C1=O	-5%	u	7.9µM*	0%	11µM*
COC(=O)/C(=C\C=C\c1ccccc1)NC(=O)c1ccccc1	-21%	-21%	-6%	1%	13µM*
Cc1c(NC(=O)c2ccc(-c3cccc([N+](=O)[O-])c3)o2)cccc1-c1nc2cc(Cl)ccc2o1	-7%	-7%	-18%	x	x
SMILES	KAT2A inh	VDR inh	USP1-UAF1 inh	PTAP TSG101 blk	PLK1 PBD block
O=C(Nc1nc(-c2ccccc2)ns1)c1ccncc1	u	u	-12%	2%	8.4µM*
Cc1nnc(NC(=O)C2COc3ccccc3O2)s1 (stereo unspecified)	1%	-14%	-5%	-4%	21µM*
CCOC(=O)c1c(-c2ccccc2)csc1NC(=O)C1CCCO1 (stereo unspecified)	-7%	-61%	-6%	-9%	24µM*
Cc1oc(-c2ccccc2F)nc1CSCC(=O)NC1CC1	0%	u	-19%	-7%	27µM*
COc1ccc(NC(=O)[C@H]2O[C@@H]3OC(C)(C)O[C@@H]3[C@H]3OC(C)(C)O[C@H]32)c(OC)c1	-4%	21%	u	x	x
COc1ccc(CNC(=O)CN2C(=O)COc3ccc(S(=O)(=O)N4CCC(C)CC4)cc32)cc1	-6%	-8%	-26%	-6%	30µM*
O=C(CCN1CCOCC1)Nc1ccc2c(c1)CCC2	-5%	4%	-12%	-2%	2%
COc1ccc(CNC(=O)CN(c2cc(C(F)(F)F)ccc2Cl)S(C)(=O)=O)cc1	0%	-1%	-15%	x	x
CCCCC1Cc2[nH][nH]c(=O)c2C(c2ccc(F)cc2)O1 (stereo unspecified)	x	x	x	x	8.4µM*
CCOC(=O)c1ccc(Cl)c(NC(=O)c2ccc(-c3ccccc3)cc2)c1	3%	-2%	u	-10%	-3%
CC(C)Cc1nnc(NC(=O)CS(=O)(=O)Cc2ccccc2)s1	-1%	-6%	2%	-1%	24µM*
Cc1nc2ccccn2c(=O)c1CCN1CCC(C(=O)c2ccc(F)cc2)CC1	-1%	1%	-25%	-1%	-2%
COc1cc(/C=C(\C#N)C(=O)NC2CCCCC2C)ccc1OS(=O)(=O)c1ccc(C)cc1 (stereo unspecified)	-13%	79µM*	0%	-1%	-13%
CCCCC(CC)CCC(CC(C)C)OS(=O)(=O)O (stereo unspecified)	-4%	u	x	x	x
O=C1NC(=O)/C(=C/c2ccc(N3CCOCC3)o2)N1	-18%	79µM*	-2%	18%	1%
